The results in this text go back to PubChem BioAssay (Tox21).

Unmarked numbers belong to inactive results. Records with an inconclusive call do not appear. The source made the active and inactive calls. Unless noted, calls come from the whole dose curve; as a rule, active = well fitted curve in the direction sought with a large enough effect in the repeat runs; inconclusive = weak or mixed curves; inactive = no such curve, though single readings can be large; an effect the other way counts as inactive or inconclusive.

A short description of test [1]: qHTS assay to identify small molecule antagonists of the glucocorticoid receptor (GR) signaling pathway - cell viability counter screen (AID 720693). Note: nearly all actives have a fitted effect of over 55% in size.
Test [2] in a line: qHTS assay for identifying genotoxic compounds that show differential cytotoxicity against isogenic chicken DT40 cell lines with known DNA damage response pathways - Rad54/Ku70 mutant cell line (AID 743015). Note: nearly all actives have a fitted effect of over 60% in size. Note: potency is the fitted concentration of half-maximal effect.
The nature of test [3]: qHTS assay to identify small molecule antagonists of the androgen receptor (AR) signaling pathway - cell viability counter screen (AID 743033; note: nearly all actives have a fitted effect of over 45% in size). A general note: Quantitative high-throughput screening tests each substance at several concentrations.
The nature of test [4]: qHTS assay to identify small molecule antagonists of the thyroid receptor (TR) signaling pathway - cell viability counter screen (AID 743064). Note: nearly all actives have a fitted effect of over 50% in size. The procedure, abridged: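 Plate GH3.TRE-Luc cells; incubate 4 h at 37 °C; add compound, then T3 to 1 nM final; incubate 23.5 h; add CellTiter-Fluor; incubate 30 min at 37 °C, 5% CO2; read fluorescence.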
A short description of test [5]: qHTS assay to identify small molecule antagonists of the thyroid receptor (TR) signaling pathway (AID 743065). For activity, negative = inhibition: series mostly up to about 70 µM. Note: nearly all actives have a fitted effect of over 55% in size. Note: potency is the fitted concentration of half-maximal effect. A digest of the protocol:
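Antagonism measured as loss of luciferase signal in GH3 cells stably carrying a TRE-luciferase reporter, co-treated with compound and T3 (1 nM final) for 23.5 h at 37 C. Viability was read in the same well by CellTiter-Fluor.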

In test [6] the test system is thyroid hormone receptor (rat, GH3 cells). Nature of the test: qHTS assay to identify small molecule agonists of the thyroid receptor (TR) signaling pathway (AID 743066; calls by dose curve; note: potency is the fitted concentration of half-maximal effect).
For test [7], the target named is Estrogen receptor (Homo sapiens) (UniProt P03372). Nature of the test: qHTS assay to identify small molecule antagonists of the estrogen receptor alpha (ER-alpha) signaling pathway (AID 743069; active = well fitted curve in the direction sought with a large enough effect in the signal ratio in the repeat runs, not every such curve was filed as active; the % refers to the signal ratio). The procedure, abridged: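 Fluorescence intensity from a beta-lactamase FRET substrate served as the read-out. Cells: HEK293 with stably integrated ER-alpha-UAS-bla reporter. Agonist 17beta-estradiol was co-added with compounds; incubation 18 hr at 37C, substrate 2 hr at room temperature.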

The nature of test [8]: qHTS assay to identify small molecule antagonists of the estrogen receptor alpha (ER-alpha) signaling pathway - cell viability counter screen (AID 743074; calls by dose curve; note: nearly all actives have a fitted effect of over 45% in size).
Test [9] deals with Estrogen receptor (Homo sapiens) (UniProt P03372). Nature of the test: qHTS assay to identify small molecule agonists of the estrogen receptor alpha (ER-alpha) signaling pathway (AID 743075; calls by dose curve).
Test [10] shares this target. Nature of the test: qHTS assay to identify small molecule agonists of the estrogen receptor alpha (ER-alpha) signaling pathway using the BG1 cell line (AID 743079). Note: nearly all actives have a fitted effect of over 20% in size. Note: potency is the fitted concentration of half-maximal effect.
Test [11] in a line: qHTS assay to identify small molecule antagonists of the estrogen receptor alpha (ER-alpha) signaling pathway using the BG1 cell line (AID 743080; calls by dose curve;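 note: BG1 cells stimulated with 17beta-estradiol alongside compound; series mostly up to about 70 µM; nearly all actives have a fitted effect of over 25% in size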). The procedure, abridged: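 Readout is ONE-Glo luminescence, taken 30 min at room temperature after reagent addition, preceded by a CellTiter-Fluor viability read; BG1-Luc-4E2 cells had received compound and 17beta-estradiol for 21.5 h at 37 C.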

Test [12] in a line: qHTS assay to identify small molecule antagonists of the estrogen receptor alpha (ER-alpha) signaling pathway using the BG1 cell line - cell viability counter screen (AID 743081).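 Note: compound given together with 17beta-estradiol as the ER stimulus; series mostly up to about 70 µM; nearly all actives have a fitted effect of over 45% in size.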
Another test concerns the target Aromatase (Homo sapiens) (UniProt P11511). Nature of the test: qHTS assay to identify aromatase inhibitors (AID 743083). Note: series mostly up to about 70 µM; nearly all actives have a fitted effect of over 55% in size.
Test [13] can be described thus: qHTS assay for identifying genotoxic compounds that show differential cytotoxicity against isogenic chicken DT40 cell lines with known DNA damage response pathways - wild type cell line (AID 743012). Note: nearly all actives have a fitted effect of over 60% in size. Note: potency is the fitted concentration of half-maximal effect. A digest of the protocol: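 Viability by ATP luminescence (CellTiter-Glo, 30 min RT) after 40 h compound treatment at 37 C/5% CO2, using 300 parental DNA repair-proficient DT40 cells per well.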

A short description of test [14]: qHTS assay for identifying genotoxic compounds that show differential cytotoxicity against isogenic chicken DT40 cell lines with known DNA damage response pathways - Rev3 mutant cell line (AID 743014). Note: nearly all actives have a fitted effect of over 55% in size. Note: potency is the fitted concentration of half-maximal effect.
Test [15] concerns the target Androgen receptor (Homo sapiens) (UniProt P10275). Nature of the test: qHTS assay to identify small molecule antagonists of the androgen receptor (AR) signaling pathway (AID 743035; active = well fitted inhibition curve with a large enough effect in the signal ratio in the repeat runs, not every such curve was filed as active; the % refers to the signal ratio; note: potency is the fitted concentration of half-maximal effect). A digest of the protocol: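 Antagonist mode: AR-bla HEK293 cells co-treated with test compounds and agonist R1881 for 16 h at 37C, 5% CO2. Beta-lactamase activity read as FRET fluorescence after 2 h room-temperature substrate loading.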

For test [16] the target is unchanged. Nature of the test: qHTS assay to identify small molecule agonists of the androgen receptor (AR) signaling pathway using the MDA cell line (AID 743040; note: nearly all actives have a fitted effect of over 20% in size; note: potency is the fitted concentration of half-maximal effect). A digest of the protocol: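 Stable MMTV-luciferase reporter in MDA-kb2 cells; note the promoter carries GR as well as AR response elements. 16 h compound treatment, 37C, 0% CO2; ONE-Glo luminescence endpoint.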

The target is the same in test [17]. Nature of the test: qHTS assay to identify small molecule antagonists of the androgen receptor (AR) signaling pathway using the MDA cell line (AID 743042; note: nearly all actives have a fitted effect of over 55% in size). A digest of the protocol: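 Antagonist mode: compounds plus R1881 agonist added to MDA-kb2 AR-luc cells, incubated 16 h at 37C. Luciferase reporter luminescence quantified, with multiplexed CellTiter-Fluor readout for cell viability.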

Test [18] can be described thus: qHTS assay to identify small molecule antagonists of the androgen receptor (AR) signaling pathway using the MDA cell line - cell viability counter screen (AID 743041; note: nearly all actives have a fitted effect of over 45% in size). The procedure, abridged:
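Using the breast carcinoma line MDA-kb2 AR-luc, test chemicals were co-incubated with R1881 for 16 h; CellTiter-Fluor reagent, added at 15.5 h, provided a fluorescence measure of live cells.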

Test [19] deals with Androgen receptor (Homo sapiens) (UniProt P10275). Nature of the test: qHTS assay to identify small molecule agonists of the androgen receptor (AR) signaling pathway (AID 743036; active = well fitted activation curve with a large enough effect in the signal ratio in the repeat runs, with a control signal flat, not every such curve was filed as active; the % refers to the signal ratio). The procedure, abridged: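 Reporter line: GeneBLAzer AR-UAS-bla-GripTite (HEK293). Steps: plate cells, 4 h rest, add compounds, 16 h at 37C, add LiveBLAzer B/G substrate, 2 h at RT, read fluorescence.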
% is set by controls: 0 for no effect and ±100 for the full control effect.

Aromatase (Homo sapiens), sequence (P11511 whole entry, looked up): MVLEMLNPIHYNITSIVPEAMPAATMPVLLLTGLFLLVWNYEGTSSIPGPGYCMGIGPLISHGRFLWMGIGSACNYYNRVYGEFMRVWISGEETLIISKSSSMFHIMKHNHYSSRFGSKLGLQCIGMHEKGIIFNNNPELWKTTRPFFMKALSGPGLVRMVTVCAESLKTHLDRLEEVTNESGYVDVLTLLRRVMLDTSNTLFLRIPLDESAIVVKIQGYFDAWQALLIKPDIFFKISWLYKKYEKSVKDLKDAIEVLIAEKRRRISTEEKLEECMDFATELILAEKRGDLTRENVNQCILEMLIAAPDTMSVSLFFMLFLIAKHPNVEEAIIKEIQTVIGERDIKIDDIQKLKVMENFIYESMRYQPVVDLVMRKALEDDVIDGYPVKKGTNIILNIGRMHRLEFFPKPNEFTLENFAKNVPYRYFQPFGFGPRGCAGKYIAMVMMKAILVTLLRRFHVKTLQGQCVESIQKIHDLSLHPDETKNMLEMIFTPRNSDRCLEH
Androgen receptor (Homo sapiens), sequence (P10275 whole entry, looked up): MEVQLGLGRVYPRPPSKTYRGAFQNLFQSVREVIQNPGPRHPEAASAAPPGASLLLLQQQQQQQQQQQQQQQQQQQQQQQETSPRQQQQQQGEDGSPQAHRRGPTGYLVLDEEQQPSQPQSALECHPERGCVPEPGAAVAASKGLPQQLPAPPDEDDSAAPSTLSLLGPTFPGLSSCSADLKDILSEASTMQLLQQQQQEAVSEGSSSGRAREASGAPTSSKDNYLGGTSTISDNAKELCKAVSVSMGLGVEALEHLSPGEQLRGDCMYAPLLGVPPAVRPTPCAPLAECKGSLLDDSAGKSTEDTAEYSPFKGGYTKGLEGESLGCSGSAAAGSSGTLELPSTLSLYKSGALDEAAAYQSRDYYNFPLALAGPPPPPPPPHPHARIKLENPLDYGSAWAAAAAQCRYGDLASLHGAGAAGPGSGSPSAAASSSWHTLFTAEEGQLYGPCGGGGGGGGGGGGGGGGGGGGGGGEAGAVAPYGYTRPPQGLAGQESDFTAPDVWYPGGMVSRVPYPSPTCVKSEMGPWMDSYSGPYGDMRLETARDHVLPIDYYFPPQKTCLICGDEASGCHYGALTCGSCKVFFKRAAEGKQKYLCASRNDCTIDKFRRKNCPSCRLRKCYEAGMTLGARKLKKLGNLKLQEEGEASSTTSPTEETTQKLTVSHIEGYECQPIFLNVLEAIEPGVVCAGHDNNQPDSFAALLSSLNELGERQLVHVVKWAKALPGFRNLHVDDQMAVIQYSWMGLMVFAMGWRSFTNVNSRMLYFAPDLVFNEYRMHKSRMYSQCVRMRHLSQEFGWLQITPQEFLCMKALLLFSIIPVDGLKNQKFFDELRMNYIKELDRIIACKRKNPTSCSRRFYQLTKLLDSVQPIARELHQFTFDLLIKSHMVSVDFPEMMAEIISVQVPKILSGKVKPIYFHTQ
Estrogen receptor (Homo sapiens), sequence (P03372 whole entry, looked up): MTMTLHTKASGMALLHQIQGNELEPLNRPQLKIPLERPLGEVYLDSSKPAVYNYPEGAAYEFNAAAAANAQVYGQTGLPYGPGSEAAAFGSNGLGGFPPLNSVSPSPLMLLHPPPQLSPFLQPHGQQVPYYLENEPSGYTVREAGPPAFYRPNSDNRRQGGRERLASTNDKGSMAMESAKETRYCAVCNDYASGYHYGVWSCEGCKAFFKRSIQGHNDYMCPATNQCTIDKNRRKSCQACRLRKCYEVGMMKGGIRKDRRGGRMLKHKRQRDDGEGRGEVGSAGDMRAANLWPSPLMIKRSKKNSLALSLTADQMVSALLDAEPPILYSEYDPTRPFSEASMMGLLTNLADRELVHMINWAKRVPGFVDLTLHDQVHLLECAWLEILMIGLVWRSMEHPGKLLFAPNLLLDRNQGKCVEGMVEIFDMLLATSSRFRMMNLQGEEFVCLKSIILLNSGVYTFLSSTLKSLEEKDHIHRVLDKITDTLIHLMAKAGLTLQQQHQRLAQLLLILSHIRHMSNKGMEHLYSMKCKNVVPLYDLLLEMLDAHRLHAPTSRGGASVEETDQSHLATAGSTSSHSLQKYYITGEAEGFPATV

Take `CC(C)=CC(=O)O`: the outcome in test [1], in test [3], in test [8] and in test [12] was inactive. Moreover, the Potency entry in test [2], in test [4], in test [5], in [6], in test [7] and in test [9] was “inactive” throughout. Moreover, the Potency result (in [11]; with Aromatase (Homo sapiens)) was “inactive” each time. Further, the Potency in [10] was 54.5 µM (active).

Consider `CCCC(=O)O[C@]1(C(=O)CCl)[C@@H](C)C[C@H]2[C@@H]3CCC4=CC(=O)C=C[C@]4(C)[C@@]3(F)C(=O)C[C@@]21C`, for which the Potency in test [13] was 6.68 µM (active); in test [14], 7.5 µM (active); in test [2], 13.3 µM (active); in [15] it was 7.56 µM (active); in [16] it was 0.006 µM (active); in test [5], 11.9 µM (active). The compound was called inactive in test [3], in test [17] and in test [8]. In addition, the Potency result (in [4]; in test [6]; in test [9]; in test [10]; in the test with Aromatase (Homo sapiens)) was “inactive” throughout.

As to `NC(=S)Nc1cccc2ccccc12`, the viability change, negative = cytotoxic in test [1] is -9.87% [at 7.04 µM]; in test [18], -0.0936% [at 8.47 µM]. Besides, the activity, negative = cytotoxicity in test [14] is -8.62% [at 8.53 µM]; in test [8] it was 13.6% [at 6.72 µM]. Also, the activity change, negative = cytotoxicity in [3] is 0.303% [at 7.04 µM]; in test [12], -0.944% [at 8.47 µM]. For the same compound, the activity, negative = inhibition in test [5] is -4.6% [at 8.44 µM]; with Aromatase (Homo sapiens), 16.7% [at 8.47 µM]. For the same compound, in test [6], the activation is 0.336% [at 8.08 µM].

As to `CC(CCO)CCCC(C)(C)O` (configuration not stated), the result in test [1], in test [8] and in test [12] was inactive. Also, the Potency in test [14] was 48.6 µM (active); in test [6], 27.3 µM (active). Moreover, the Potency entry (in [18]; in test [5]; with Aromatase (Homo sapiens)) was “inactive” throughout.

Regarding `OCCN1C[C@H](O)[C@@H](O)[C@H](O)[C@H]1CO`, the Potency entry in [13], in [14], in test [2], in test [15], in [16] and in test [5] was “inactive” each time. The Potency result (in test [6]; in [7]; in [9]; in [10]; in [11]; with Aromatase (Homo sapiens)) was “inactive” throughout. In addition, the outcome in test [3], in [19], in test [17], in [8] and in test [12] was inactive.

With `CCN1CCCC1CNC(=O)c1cc(S(N)(=O)=O)ccc1OC` (configuration not stated), the compound was called inactive in [1], in test [3], in test [19], in test [17], in test [8] and in test [12]. Besides, the Potency entry in test [2], in test [15], in test [16], in [18], in [4] and in test [5] was “inactive” in each case. The Potency entry (in test [6]; with Aromatase (Homo sapiens)) was “inactive” in each case.

In the case of `Cc1ccc(N)cc1[N+](=O)[O-]`, the Potency entry in test [13], in [14], in test [2], in [15], in test [16] and in test [4] was “inactive” each time. For the same compound, the Potency result in [5] and in test [6] was “inactive” each time. Further, the call in [3], in test [19], in [17], in test [8] and in test [12] was inactive.

`C=CCOc1nc(OCC=C)nc(OCC=C)n1`: the outcome in test [1], in test [3], in test [8] and in [12] was inactive. In addition, the Potency result (in [4]; in [5]; in test [6]; with Aromatase (Homo sapiens)) was “inactive” throughout.

As for `CCc1cc(S(=O)(=O)O)c2cc(C(C)C)cccc1-2`, the outcome in [1], in test [3] and in test [12] was inactive. The Potency result in test [14], in test [2], in [5], in [6], in test [7] and in test [9] was “inactive” each time. Further, the Potency entry (in test [10]; in test [11]; with Aromatase (Homo sapiens)) was “inactive” each time.

Consider `NS(=O)(=O)c1cc2c(cc1C(F)(F)F)NC(Cc1ccccc1)NS2(=O)=O` (configuration not stated), for which the Potency result in [13], in [14], in [2], in test [15], in test [16] and in test [4] was “inactive” throughout. Also, the Potency entry (in test [5]; in [6]; in the test with Aromatase (Homo sapiens)) was “inactive” throughout. Also, the compound was classed as inactive in [3], in [19], in test [17], in test [8] and in test [12].
